From PubChem BioAssay AID1159580 (chemical genetic matrix, 2015)
Out of some 5,500 compounds screened, about 2,000 (36%) were called active. Another 18% or so got no clear call; they are omitted. Some of the results follow. Unmarked numbers belong to inactive results. No stated cut-off is given here; in the data, active means normalized growth mostly below about 0.91 (no sharp cut-off); inconclusive means no clear call, values can overlap the other calls; inactive means mostly above about 0.92.

Assay: chemical genetic growth profiling, strain panel (AID 1159580);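 further: tested at 20 µM; growth read once vehicle control cultures reached saturation at 30 °C; 1 = growth at the plate median or of vehicle wells; lower values mean less growth of the strain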
Conditions: growth OD
[1] = S. cerevisiae deletion strains, locus YAL013W, strain DEP1, hits give low values
[2] = S. cerevisiae deletion strains, locus YBR229C, strain ROT2, hits give low values
[3] = S. cerevisiae deletion strains, locus YDL101C, strain DUN1, hits give low values
[4] = S. cerevisiae deletion strains, locus YDR150W, strain NUM1, hits give low values
[5] = S. cerevisiae deletion strains, locus YEL061C, strain CIN8, hits give low values
[6] = S. cerevisiae deletion strains, locus YGR078C, strain PAC10, hits give low values
[7] = S. cerevisiae deletion strains, locus YHR030C, strain SLT2, hits give low values
[8] = S. cerevisiae deletion strains, locus YHR087W, strain rtc3, hits give low values
[9] = S. cerevisiae deletion strains, locus YJR043C, strain POL32, hits give low values
[10] = S. cerevisiae deletion strains, locus YJR075W, strain HOC1, hits give low values
[11] = S. cerevisiae deletion strains, locus YLR039C, strain RIC1, hits give low values
[12] = S. cerevisiae deletion strains, locus YLR058C, strain SHM2 (second series), hits give low values
[13] = S. cerevisiae deletion strains, locus YLR085C, strain ARP6, hits give low values
[14] = S. cerevisiae deletion strains, locus YLR262C, strain YPT6, hits give low values
[15] = S. cerevisiae deletion strains, locus YML094W, strain GIM5, hits give low values
[16] = S. cerevisiae deletion strains, locus YMR219W, strain ESC1, hits give low values
[17] = S. cerevisiae deletion strains, locus YMR263W, strain SAP30, hits give low values
[18] = S. cerevisiae deletion strains, locus YNL128W, strain TEP1, hits give low values
[19] = S. cerevisiae deletion strains, locus YNL153C, strain GIM3, hits give low values
[20] = S. cerevisiae deletion strains, locus YNL298W, strain CLA4 (second series), hits give low values
[21] = S. cerevisiae deletion strains, locus YNL322C, strain KRE1, hits give low values
[22] = S. cerevisiae deletion strains, locus YNR030W, strain Alg12, hits give low values
[23] = S. cerevisiae deletion strains, locus YPL055C, strain LGE1, hits give low values
[24] = S. cerevisiae deletion strains, locus YPL241C, strain CIN2, hits give low values
[25] = S. cerevisiae deletion strains, locus YPR135W, strain CTF4, hits give low values

CCCCC#Cc1ccc(C(=O)NNC(=O)Nc2cc(Cl)cc(Cl)c2)o1
normalized growth [1]: 1.03 | normalized growth [2]: 1.01 | normalized growth (S. cerevisiae deletion strains, locus YCL061C, strain MRC1, hits give low values): 0.981 | normalized growth [3]: 1.02 | normalized growth [4]: 0.963 | normalized growth [5]: 0.963 | normalized growth [6]: 1 | normalized growth [7]: 1.01 | normalized growth [8]: 1.01 | normalized growth [9]: 0.998 | normalized growth [10]: 0.973 | normalized growth [11]: 1.03 | normalized growth [12]: 1.01 | normalized growth [13]: 1.07 | normalized growth [14]: 1.05 | normalized growth [15]: 1 | normalized growth [16]: 1.01 | normalized growth [17]: 1.07 | normalized growth (S. cerevisiae deletion strains, locus YMR307W, strain GAS1, hits give low values): 1 | normalized growth [18]: 0.995 | normalized growth [19]: 0.995 | normalized growth [20]: 1.03 | normalized growth [21]: 1.03 | normalized growth [22]: 0.995 | normalized growth [23]: 1.03 | normalized growth [24]: 1.02 | normalized growth [25]: 0.931

O=C(Nc1ccc(F)cc1)c1cc(Br)ccc1O
normalized growth (S. cerevisiae deletion strains, locus YAR019C, strain CDC15, hits give low values): 0.91 | normalized growth (S. cerevisiae deletion strains, locus YBL105C, strain PKC1, hits give low values): 0.907 | normalized growth (S. cerevisiae deletion strains, locus YBR135W, strain CKS1, hits give low values): 0.901 | normalized growth (S. cerevisiae deletion strains, locus YBR136W, strain MEC1, hits give low values): 0.913 | normalized growth (S. cerevisiae deletion strains, locus YBR160W, strain CDC28, hits give low values): 0.899 | normalized growth (S. cerevisiae deletion strains, locus YDL017W, strain CDC7, hits give low values): 0.898 (active) | normalized growth (S. cerevisiae deletion strains, locus YDL028C, strain MPS1, hits give low values): 0.909 | normalized growth [3]: 0.952 | normalized growth (S. cerevisiae deletion strains, locus YDL108W, strain KIN28, hits give low values): 0.897 | normalized growth (S. cerevisiae deletion strains, locus YDL132W, strain cdc53, hits give low values): 0.94 | normalized growth (S. cerevisiae deletion strains, locus YDL214C, strain PRR2, hits give low values): 0.867 | normalized growth (S. cerevisiae deletion strains, locus YDR052C, strain DBF4, hits give low values): 0.905 (active) | normalized growth (S. cerevisiae deletion strains, locus YDR054C, strain cdc34, hits give low values): 0.876 (active) | normalized growth (S. cerevisiae deletion strains, locus YDR226W, strain ADK1, hits give low values): 0.941 | normalized growth (S. cerevisiae deletion strains, locus YDR477W, strain SNF1, hits give low values): 0.882 | normalized growth (S. cerevisiae deletion strains, locus YER123W, strain YCK3, hits give low values): 0.806 | normalized growth (S. cerevisiae deletion strains, locus YER133W, strain GLC7, hits give low values): 0.908 | normalized growth (S. cerevisiae deletion strains, locus YFL009W, strain cdc4, hits give low values): 0.887 (active) | normalized growth (S. cerevisiae deletion strains, locus YFL029C, strain CAK1, hits give low values): 0.894 | normalized growth (S. cerevisiae deletion strains, locus YFR003C, strain YPI1, hits give low values): 0.907 | normalized growth (S. cerevisiae deletion strains, locus YFR019W, strain FAB1, hits give low values): 0.901 | normalized growth (S. cerevisiae deletion strains, locus YFR028C, strain CDC14, hits give low values): 0.863 (active) | normalized growth (S. cerevisiae deletion strains, locus YGR040W, strain KSS1, hits give low values): 0.797 | normalized growth (S. cerevisiae deletion strains, locus YGR052W, strain FMP48, hits give low values): 0.901 | normalized growth (S. cerevisiae deletion strains, locus YGR092W, strain DBF2, hits give low values): 0.614 | normalized growth (S. cerevisiae deletion strains, locus YHR079C, strain IRE1, hits give low values): 0.827 | normalized growth (S. cerevisiae deletion strains, locus YHR082C, strain KSP1, hits give low values): 0.813 | normalized growth (S. cerevisiae deletion strains, locus YHR205W, strain SCH9, hits give low values): 0.615 | normalized growth (S. cerevisiae deletion strains, locus YIL147C, strain SLN1, hits give low values): 0.918 | normalized growth (S. cerevisiae deletion strains, locus YJL095W, strain BCK1, hits give low values): 0.791 | normalized growth (S. cerevisiae deletion strains, locus YJL128C, strain PBS2, hits give low values): 0.957 | normalized growth (S. cerevisiae deletion strains, locus YJL157C, strain FAR1, hits give low values): 0.83 | normalized growth (S. cerevisiae deletion strains, locus YJR016C, strain ILV3, hits give low values): 0.923 | normalized growth (S. cerevisiae deletion strains, locus YJR066W, strain TOR1 (second series), hits give low values): 0.904 | normalized growth (S. cerevisiae deletion strains, locus YJR066W, strain TOR1, hits give low values): 0.786 | normalized growth (S. cerevisiae deletion strains, locus YKL048C, strain ELM1, hits give low values): 0.891 | normalized growth (S. cerevisiae deletion strains, locus YKL067W, strain YNK1, hits give low values): 0.853 | normalized growth (S. cerevisiae deletion strains, locus YKL101W, strain HSL1, hits give low values): 0.817 | normalized growth (S. cerevisiae deletion strains, locus YKL193C, strain SDS22, hits give low values): 0.901 | normalized growth (S. cerevisiae deletion strains, locus YKL203C, strain TOR2, hits give low values): 0.873 | normalized growth (S. cerevisiae deletion strains, locus YLR113W, strain HOG1, hits give low values): 0.804 (active) | normalized growth (S. cerevisiae deletion strains, locus YLR133W, strain CKI1, hits give low values): 0.835 | normalized growth (S. cerevisiae deletion strains, locus YLR403W, strain SFP1, hits give low values): 0.834 | normalized growth (S. cerevisiae deletion strains, locus YML070W, strain DAK1, hits give low values): 0.86 | normalized growth (S. cerevisiae deletion strains, locus YMR001C, strain CDC5, hits give low values): 0.908 | normalized growth (S. cerevisiae deletion strains, locus YMR205C, strain PFK2 (second series), hits give low values): 0.832 | normalized growth (S. cerevisiae deletion strains, locus YMR277W, strain FCP1, hits give low values): 0.884 (active) | normalized growth (S. cerevisiae deletion strains, locus YNL006W, strain LST8, hits give low values): 0.923 | normalized growth (S. cerevisiae deletion strains, locus YNL020C, strain ARK1, hits give low values): 0.797 | normalized growth (S. cerevisiae deletion strains, locus YNL161W, strain CBK1, hits give low values): 0.913 | normalized growth (S. cerevisiae deletion strains, locus YNL183C, strain NPR1, hits give low values): 0.758 | normalized growth (S. cerevisiae deletion strains, locus YNL207W, strain RIO2, hits give low values): 0.907 | normalized growth (S. cerevisiae deletion strains, locus YNL222W, strain SSU72, hits give low values): 0.902 | normalized growth (S. cerevisiae deletion strains, locus YNL307C, strain MCK1 (second series), hits give low values): 0.776 | normalized growth (S. cerevisiae deletion strains, locus YOL078W, strain AVO1, hits give low values): 0.898 | normalized growth (S. cerevisiae deletion strains, locus YOL136C, strain PFK27, hits give low values): 0.837 | normalized growth (S. cerevisiae deletion strains, locus YOR061W, strain CKA2, hits give low values): 0.773 | normalized growth (S. cerevisiae deletion strains, locus YOR119C, strain RIO1, hits give low values): 0.881 | normalized growth (S. cerevisiae deletion strains, locus YOR231W, strain MKK1, hits give low values): 0.845 | normalized growth (S. cerevisiae deletion strains, locus YOR329C, strain SCD5, hits give low values): 0.912 | normalized growth (S. cerevisiae deletion strains, locus YPL031C, strain PHO85, hits give low values): 0.865 | normalized growth (S. cerevisiae deletion strains, locus YPL153C, strain RAD53, hits give low values): 0.777 | normalized growth (S. cerevisiae deletion strains, locus YPL204W, strain HRR25, hits give low values): 0.862 | normalized growth (S. cerevisiae deletion strains, locus YPL209C, strain IPL1, hits give low values): 0.909 | normalized growth (S. cerevisiae deletion strains, locus YPL256C, strain CLN2, hits give low values): 0.837 (active) | normalized growth (S. cerevisiae deletion strains, locus YPR025C, strain CCL1, hits give low values): 0.907 | normalized growth (S. cerevisiae deletion strains, locus YPR106W, strain ISR1, hits give low values): 0.914 | normalized growth (S. cerevisiae deletion strains, locus YPR111W, strain DBF20, hits give low values): 0.893 | normalized growth (S. cerevisiae deletion strains, strain NNK1, hits give low values): 0.927 | normalized growth (S. cerevisiae deletion strains, strain TSCII, hits give low values): 0.902

O=C(NNC(=O)c1ccc[nH]1)Nc1cc(Cl)cc(Cl)c1
normalized growth [1]: 1.01 | normalized growth [2]: 1 | normalized growth [3]: 0.991 | normalized growth [4]: 0.994 | normalized growth [5]: 0.996 | normalized growth [6]: 1 | normalized growth (S. cerevisiae deletion strains, locus YGR229C, strain SMI1, hits give low values): 1.02 | normalized growth [7]: 1.07 | normalized growth [8]: 1.02 | normalized growth [9]: 1.01 | normalized growth [10]: 1.01 | normalized growth (S. cerevisiae deletion strains, locus YKL190W, strain CNB1, hits give low values): 1.01 | normalized growth [11]: 1.05 | normalized growth [12]: 1.01 | normalized growth [13]: 1.04 | normalized growth [14]: 1.03 | normalized growth [15]: 0.992 | normalized growth [16]: 1 | normalized growth [17]: 1.02 | normalized growth [18]: 1.03 | normalized growth [19]: 0.988 | normalized growth [20]: 1.05 | normalized growth [21]: 0.996 | normalized growth [22]: 1.01 | normalized growth (S. cerevisiae deletion strains, locus YOL006C, strain TOP1, hits give low values): 1.08 | normalized growth [23]: 1.02 | normalized growth [24]: 0.922 | normalized growth [25]: 1 | normalized growth (S. cerevisiae strains, strain wild type, hits give low values): 1.02
